# According to PubChem BioAssay AID1533 (PCMD, 2009):
# Among all 160,000 compounds or so, about 45 (0.03%) were called active. Cut-off read from the data, not from the text of the source: active = inhibition mostly above about 34% (no sharp cut-off); inconclusive = no clear call, values can overlap the other calls; inactive = mostly below about 22%. Many of the other results were omitted from the sample, so actives are more common in it than they were.
# Target: dTDP-4-dehydrorhamnose reductase (Mycobacterium tuberculosis (strain ATCC 25618 / H37Rv)) + dTDP-4-dehydrorhamnose 3,5-epimerase (Mycobacterium tuberculosis (strain ATCC 25618 / H37Rv)) (UniProt P9WH09+P9WH11)
# Sequence (P9WH09 whole entry, looked up): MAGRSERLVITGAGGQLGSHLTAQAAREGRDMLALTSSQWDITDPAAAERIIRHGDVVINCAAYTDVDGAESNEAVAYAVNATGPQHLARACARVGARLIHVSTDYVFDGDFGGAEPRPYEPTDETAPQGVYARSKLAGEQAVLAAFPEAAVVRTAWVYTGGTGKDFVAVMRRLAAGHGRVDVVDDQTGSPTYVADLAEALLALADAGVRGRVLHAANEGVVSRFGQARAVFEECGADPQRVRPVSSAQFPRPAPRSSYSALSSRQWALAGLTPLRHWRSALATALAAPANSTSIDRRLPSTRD
# Sequence (P9WH11 whole entry, looked up): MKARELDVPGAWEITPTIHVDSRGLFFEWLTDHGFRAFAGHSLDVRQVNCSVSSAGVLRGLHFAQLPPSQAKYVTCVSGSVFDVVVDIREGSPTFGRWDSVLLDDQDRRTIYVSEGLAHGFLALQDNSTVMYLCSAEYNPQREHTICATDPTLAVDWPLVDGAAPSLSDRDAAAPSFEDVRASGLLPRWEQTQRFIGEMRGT
# Assay: M. tuberculosis RmlC/RmlD coupled enzyme inhibitors, primary screen, biochemical, compound mixtures, 384-well, from 1536-well plates (AID 1533)
# Details: RmlC+RmlD coupled enzyme assay, percent inhibition, primary screen in compound mixtures, stronger effect = higher value
# [1] = measured here: mean retest inhibition, at 5.5 µM
SMILES,inhibition (at 3.6 µM),inhibition [1] [%]
C=CCc1cccc2cc(C(=O)NC3CCCC3)c(=O)oc12,3.42% (inactive),–
N#CC1=C(N)Oc2c(ccc3cccnc23)C1c1ccncc1 (stereo not given),4.04% (inactive),–
COc1ccc(C)cc1NC(=O)c1ccc(-c2ccc(C(C)=O)cc2)o1,6.7% (inactive),–
CN1CCN(CCNC(=O)Nc2ccc([N+](=O)[O-])cc2)CC1,5.16% (inactive),–
COC(=O)c1ccccc1N=Nc1c(C)[nH][nH]c1=O,-10.6% (inactive),–
CC1C(=O)NC(=O)C1c1ccccc1 (stereo not given),11.3% (inactive),–
CCC(C)NC(=O)C1c2ccccc2Oc2ccccc21 (stereo not given),10.6% (inactive),–
CCc1cccc(NC(=O)CCNS(=O)(=O)c2cccc3nonc23)c1,-2.17% (inactive),–
CC(NC(=O)C(=O)Nc1nccs1)c1ccccc1 (stereo not given),12.6% (inactive),–
O=C(Nc1cccnc1)c1cc([N+](=O)[O-])ccc1Cl,-16% (inactive),–
CCOC(=O)C1(Cc2cccc(OC)c2)CCN(C(C)CC(C)(C)O)CC1 (stereo not given),7.5% (inactive),–
CCOc1ccc(NS(=O)(=O)c2cc(C)c(C)cc2C)cc1,-11.4% (inactive),–
Cn1nccc1NC(=O)Nc1ccc(OC(F)(F)F)cc1,-2.41% (inactive),–
CCCNc1c(N)c(=O)c1=O,-3% (inactive),–
Cc1cc(C(=O)Cn2cnc3cc([N+](=O)[O-])ccc3c2=O)c(C)n1CC1CCCO1 (stereo not given),5.54% (inactive),–
O=[N+]([O-])c1ccc(N=Cc2c(O)ccc3ccccc23)cc1,-17.6% (inactive),–
COc1ccc(Nc2cc(=O)n(-c3ccccc3)c3c2c(=O)n(C)c(=O)n3C)cc1,13.6% (inactive),–
O=c1[nH]c(CSc2ccccc2)nc2c1oc1ccccc12,2.42% (inactive),–
O=C(Cc1ccccc1Cl)N1CCN(c2ccccn2)CC1,-5.39% (inactive),–
Cc1cc(Nc2ccc(N3CCOCC3)cc2)c2cccc(C)c2n1,35.8% (inactive),-6.33
CCn1c2ccccc2c2cc(NC(=O)Nc3ccc([N+](=O)[O-])cc3C)ccc21,14.1% (inactive),–

SMILES,inhibition (at 3.6 µM),inhibition [1] [%]
COc1c(N2CCN(C(=S)Nc3ccccc3F)C(C)C2)c(F)cc2c(=O)c(C(=O)O)cn(C3CC3)c12 (stereo not given),9.08% (inactive),–
COc1ccc(C2=NN(C(=O)CCC(=O)O)C(c3cccs3)C2)cc1OC (stereo not given),-7.36% (inactive),–
C=CCC1(C#N)C(=S)NC(C)=C(C(=O)OCC)C1c1ccccc1 (stereo not given),-2.23% (inactive),–
CN(C)c1ccc(/C=C/C(=O)c2ccc(O)cc2)cc1[N+](=O)[O-],44.3% (inactive),5.01
O=C(CCCl)Nc1ccc(S(=O)(=O)NCc2ccco2)cc1,4.49% (inactive),–
Cc1ccc(CSc2nc3[nH]ncc3c(=O)[nH]2)cc1,65.1% (inactive),4.96
Cc1nc2ccc(NC(=S)N3CCC(C)CC3)cc2nc1C,12.1% (inactive),–
COc1ccc(/C=N/NS(=O)(=O)c2ccc(NC(C)=O)cc2)cc1,10.1% (inactive),–
CCC1=NN2C(=N)/C(=C/c3cc(C)n(-c4ccccc4)c3C)C(=O)N=C2S1,-9.8% (inactive),–
N#C/C(=C(\O)C(F)(F)F)c1nnc2n1CCCCC2,31.1% (inactive),-1.52
COc1ccc(NC(=O)C2CCC(CNc3c(N4CCCCC4)c(=O)c3=O)CC2)c(OC)c1 (stereo not given),1.5% (inactive),–
Cc1nc2ccccn2c1C(=O)NN=C1CCN(C)CC1,-1.88% (inactive),–
O=C(O)CCc1nc2cc(Cl)ccc2n(Cc2ccccc2)c1=O,-4.14% (inactive),–
Cn1nc(C(F)(F)F)c(-c2ccc(F)cc2)c1NC(=O)CSCC(=O)O,10% (inactive),–
Cc1ccc(S(=O)(=O)N(C)CC(=O)OCC(=O)Nc2ccccc2)cc1,13.5% (inactive),–
O=[N+]([O-])/C=C1\CCCCCN1,-6.23% (inactive),–
COc1ccc(OCC(O)CNCCNc2nccc(C(F)(F)F)n2)cc1 (stereo not given),42.7% (inactive),10.5
O=C(COc1cc(Cl)c(Cl)cc1Cl)NCCc1ccccn1,6.74% (inactive),–
CC(C)=C(NC(=O)c1ccccc1)C(=O)N/N=C(\C)c1ccccc1O,51.8% (active),31.3
O=C(NCc1ccncc1)NC12CC3CC(CC(C3)C1)C2,4.57% (inactive),–
CCOC(=O)CNC(=O)CSc1ccc2nnc(-c3cccnc3)n2n1,-13.1% (inactive),–

SMILES,inhibition (at 3.6 µM),inhibition [1] [%]
COc1ccc(N(Cc2ccccc2)S(=O)(=O)c2cccc(C(=O)O)c2)cc1,1.87% (inactive),–
CNC(=O)C(NC(=O)c1ccccc1)=C(C)C,3.15% (inactive),–
COC(=O)CC1=NN(c2ccccc2)C(=O)C1,-13% (inactive),–
Cc1ccc(NNC(=O)C2CCC2)cc1C,-0.66% (inactive),–
Cc1cc(=O)oc2cc(OCCC[n+]3ccccc3)ccc12,2.56% (inactive),–
NC(=O)c1ccc(NC(=O)COC(=O)c2ccc([N+](=O)[O-])cc2)cc1,11.7% (inactive),–
C=CCN1C(=O)C(O)(CC(=O)c2ccccn2)c2ccccc21 (stereo not given),-20.3% (inactive),–
Cc1ccc(-c2nn(-c3cccc(F)c3)cc2CNCCc2ccncc2)o1,-11.7% (inactive),–
O=C(O)CCCCCCCCCC[n+]1ccccc1,9.14% (inactive),–
CCC/C(C)=N\Nc1nc2c(c(=O)n(C)c(=O)n2C)n1C,-3.15% (inactive),–
CCOC(=O)c1sc(NC(=O)CSc2n[nH]c(CC)n2)nc1C,-5.04% (inactive),–
CC(NC(=S)Nc1ccccc1)C(c1cccs1)N1CCOCC1 (stereo not given),3.55% (inactive),–
CN1CCc2nc(SC(C(=O)O)c3ccccc3)c(C#N)c(-c3cccs3)c2C1 (stereo not given),-14.8% (inactive),–
Cc1ccc(/C=C/C(=O)O)cc1S(=O)(=O)N1CCC(Cc2ccccc2)CC1,-14% (inactive),–
CCOC(=O)c1ccccc1NC(=S)N1CCC(C(N)=O)CC1,-16.5% (inactive),–
Cc1c(-c2cccc(Cl)c2)nc2ccccc2c1C(=O)OCC(=O)N(C)C1CCS(=O)(=O)C1 (stereo not given),5.87% (inactive),–
CCOC(=O)CNc1nc(Cl)nc(Nc2ccccc2)n1,0.72% (inactive),–
Cc1c(C)c(C)c2[nH]c(=S)[nH]c2c1C,4.61% (inactive),–
C=CCSc1nnc(NC(=O)c2ccc(NC(C)=O)cc2)s1,2.48% (inactive),–
COc1ccccc1P(=O)(c1ccccc1)c1ccccc1NC(C)=O (stereo not given),40.9% (inactive),-18.2
CC1Cc2ccccc2N1C1=CC(=O)CC(C)(C)C1 (stereo not given),10.6% (inactive),–
